# Reference: PubChem BioAssay (NCATS)
# Results filed as inconclusive are left out. Where a call stands in place of a potency, no number is given. A number with no mark means an inactive call. Calls of active or inactive are those of the source. Calls come from the whole dose curve; as a rule, active = well fitted inhibition curve with a large enough effect; inconclusive = small, poorly fitted or top-dose-only effect; inactive = no such curve, though single readings can be large or run the other way. Where a SMILES comes first, the peptide text is derived from it.
# Experiments:
# [1] = test system: Zika virus NS2B-NS3 protease (unlinked complex); experiment: Primary screen GU Rhodamine qHTS for Zika virus inhibitors: Unlinked NS2B-NS3 protease assay (AID 1347159); conditions: Recombinant ZIKV NS2B-NS3 protease, Rhodamine110 substrate fluorescence; series mostly up to 107 µM; note: nearly all actives have a fitted effect of over 60% in size
# Summary of the method: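 Noncovalent NS2B hydrophilic domain–NS3 protease domain complex (25 nM) preincubated 15 min at room temperature with compounds (up to 114 microM) in 10 mM Tris-HCl pH 8.0, 0.01% Tween 20; 1.5 microM Rhodamine110 substrate added, fluorescence change over 15 min fitted to Hill equation.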
# [2] = test system: Zika virus NS2B-NS3 protease (linked construct); experiment: Primary screen NINDS Rhodamine qHTS for Zika virus inhibitors (AID 1347160); conditions: purified NS2B-NS3 protease, Rhodamine110 substrate fluorescence; series mostly up to 33.1 µM; note: nearly all actives have a fitted effect of over 55% in size
# Summary of the method: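 Purified linked NS2B-NS3 protease (NS2B hydrophilic domain joined to NS3 protease by flexible linker), 25 nM in 10 mM Tris-HCl pH 8.0, 0.01% Tween 20. Compounds titrated, 15 min preincubation at room temperature; 1.5 microM Rhodamine110 substrate, FITC fluorescence change over 15 min.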
# Potency is the fitted concentration of half-maximal effect.
Compound,Potency [1],Potency [2],"activity change, negative = inhibition [1]",outcome [2]
CC1=CC(=O)CC(C)(C)C1CCC(C)O[C@@H]1O[C@H](CO)[C@@H](O)[C@H](O)[C@H]1O (stereo partly specified),inactive,inactive,,
CC(=O)NC(Cc1ccccc1)C(=O)NC(C(=O)O)C(C)C (stereo not drawn) (Ac-Phe-Val-OH; configuration not given here),inactive,inactive,,
Cc1noc2c1-c1ccccc1C(c1ccc(Cl)cc1)=N[C@H]2CC(N)=O,inactive,inactive,,
O=C(O)CCc1cc2ccoc2cc1O[C@@H]1O[C@H](CO)[C@@H](O)[C@H](O)[C@H]1O,inactive,inactive,,
C/C=C(\C)C(=O)OC1C(C)C2(O)C3C=C(C)C(=O)C3CC(CO)=CC2C2C(C)(C)C12OC(C)=O (stereo unspecified),inactive,inactive,,
CCOC(=O)c1ccc(NC2CCCCC2)c(N)c1,inactive,inactive,,
C=C1[C@H](OC(C)=O)[C@H]2[C@@H](OC(C)=O)C(C)C[C@]2(OC(C)=O)C(=O)[C@H](C)/C=C/C(C)(C)C(=O)[C@H](OC(=O)C(C)C)[C@H]1OC(C)=O (stereo partly specified),inactive,inactive,,
Cc1cccc(-c2nn3c(c2-c2ccnc4ccc(C(N)=O)cc24)CCC3)n1,inactive,inactive,,
COC(=O)[C@H](Cc1cccc(C(=N)N)c1)[C@@H](C)NC(=O)c1ccc(-c2cc[n+]([O-])cc2)cc1,inactive,inactive,,
C=C[C@H]1[C@H](O[C@@H]2O[C@H](CO)[C@@H](O)[C@H](OC(=O)/C=C/c3ccc(O)c(OC)c3)[C@H]2O)OC=C2C(=O)OCC[C@]21O,inactive,inactive,,
CC(=O)OC[C@]12[C@H](OC(C)=O)[C@H](OC(=O)c3ccccc3)[C@@H]3[C@@H](OC(C)=O)[C@]1(OC3(C)C)[C@H](C)C[C@H](OC(=O)c1ccccc1)[C@@H]2OC(=O)c1ccccc1,inactive,inactive,,
CC(C)=CCC[C@](C)(O[C@@H]1O[C@H](CO[C@@H]2OC[C@H](O)[C@H](O)[C@H]2O)[C@@H](O)[C@H](O)[C@H]1O)[C@H]1CC[C@]2(C)[C@@H]1[C@H](O)C[C@@H]1[C@@]3(C)CC[C@H](O[C@@H]4O[C@H](CO)[C@@H](O)[C@H](O)[C@H]4O[C@@H]4O[C@H](CO)[C@@H](O)[C@H](O)[C@H]4O)C(C)(C)[C@@H]3CC[C@]12C,inactive,inactive,,
CC1CCC2(C(=O)OC3OC(CO)C(O)C(O)C3O)CCC3(C)C(=CCC4C5(C)CCC(O)C(C)(CO)C5CCC43C)C2C1(C)O (stereo unspecified),inactive,inactive,,
C/C(=C\CCC(C)C1CC(O)C2(C)C3CCC4C(C)(C)C(OC5OCC(O)C(O)C5O)CCC45CC35CC(O)C12C)C(=O)O (stereo unspecified),inactive,inactive,,
C[C@@H]1O[C@@H](OC2C(CO)OC(OCC3OC(OC(=O)[C@]45CCC(C)(C)CC4C4=CCC6[C@@]7(C)CC[C@@H](O)[C@](C)(C(=O)O)C7CC[C@@]6(C)[C@]4(C)CC5)C(O)C(O)C3O)C(O)C2O)[C@H](O)[C@H](O)[C@H]1O (stereo partly specified),inactive,inactive,,
COc1c(C)c(OCC(O)C(C)(C)O)cc2c1CNC2=O (stereo unspecified),inactive,inactive,,
CC(=O)[C@@H]1C[C@H](C(C)(C)O[C@@H]2O[C@H](CO)[C@@H](O)[C@H](O)[C@H]2O)CC[C@@]2(CO)OC(=O)C[C@@H]12,inactive,inactive,,
C=C1CC23CC1CCC2C12OC(=O)C(C)(C(O)C(O)C1O)C2C3C(=O)O (stereo unspecified),inactive,inactive,,
CC1CCC2(C(=O)O)CCC3(C)C(=CCC4C5(C)C[C@@H](O)[C@@H](O)C(C)(CO)C5CCC43C)C2C1(C)O (stereo partly specified),inactive,inactive,,
CCCCCOC(=O)Nc1nc(=O)n(C2O[C@H](C)[C@@H](O)[C@H]2O)cc1F (stereo partly specified),inactive,inactive,,
COc1cc(O)cc(C)c1C(=O)O[C@H]1[C@@H](O)[C@@H](n2ccc(=O)[nH]c2=O)O[C@@H]1CO,inactive,inactive,,
CC(NC(=O)[C@H](Cc1ccccc1)NC(=O)OCc1ccccc1)C(=O)CF (stereo partly specified),inactive,inactive,,
CC1=CCC2C(C)(C)CCCC2(C)C1CC12OC1C(O)C(CO)=CC2O (stereo unspecified),inactive,inactive,,
Cc1occc(=O)c1O[C@@H]1O[C@H](COC(=O)CC(C)(O)CC(=O)O)[C@@H](O)[C@H](O)[C@H]1O (stereo partly specified),inactive,inactive,,
C=CC(C)(CCC=C(C)C)O[C@@H]1O[C@H](CO)[C@@H](O)[C@H](O)[C@H]1O (stereo partly specified),inactive,inactive,,
CCCCNc1nc(N)c2[nH]c(=O)n(Cc3ccc(OCCN(C)C)nc3)c2n1,inactive,inactive,,
CC1CC(=O)C2C(O)(C1)CC(O)C13OC1c1c(O)cccc1C(=O)C23O (stereo unspecified),inactive,inactive,,

Compound,Potency [1],Potency [2],"activity change, negative = inhibition [1]",outcome [2]
CC(=O)OC1C(C)C2C(OC3OC(CO)C(O)C(O)C3O)OC=C(C(=O)O)C2C1OC(=O)c1ccccc1 (stereo unspecified),inactive,inactive,,
COc1cc(/C=C/C(=O)OC[C@H]2O[C@@H](OC3OC=C(C(=O)O)C4C(O)CC(C)(O)C34)[C@H](O)[C@@H](O)[C@@H]2O)cc(OC)c1O (stereo partly specified),inactive,inactive,,
COCCCc1sc(-c2ccccc2)nc1C(=O)Nc1ccccc1-c1nc2cc(CN3CCCC3)cnc2s1,inactive,inactive,,
Cc1[nH]c2ccccc2c1CC(=O)N[C@@H](Cc1ccccc1)C(=O)N(C)c1ccccc1,inactive,inactive,,
CC(CCc1ccc(O)cc1)O[C@@H]1O[C@H](CO[C@@H]2OC(CO)[C@H](O)[C@H]2O)[C@@H](O)[C@H](O)[C@H]1O (stereo partly specified),inactive,inactive,,
CC1(C)C(=O)CCC2(C)C1C(O)C=C1COC(=O)C12O (stereo unspecified),inactive,inactive,,
COC(=O)C1C(O)CCC2CN3CCc4c([nH]c5ccccc45)C3CC21 (stereo unspecified),12.6 µM (active),inactive,,
Cc1onc(-c2c(Cl)cccc2Cl)c1CC(=O)NCc1ccc(OCC(F)(F)F)nc1,inactive,inactive,,
COCCN1CCC(C(=O)NO)(S(=O)(=O)c2ccc(Oc3ccc(OC(F)(F)F)cc3)cc2)CC1,inactive,inactive,,
COc1ccc([C@H]2OC[C@H]3[C@@H]2CO[C@@H]3c2ccc(O[C@@H]3O[C@H](CO)C(O)[C@H](O)[C@H]3O)c(OC)c2)cc1OC (stereo partly specified),inactive,inactive,,
CC1=C2CC(=O)C(C)CC/C=C(\C)CC2OC1=O (stereo unspecified),inactive,inactive,,
OC[C@@]1(O)CO[C@H](OC[C@H]2O[C@@H](OC(CCCCc3ccc(O)cc3)CCc3ccc(O)cc3)[C@H](O)[C@@H](O)[C@@H]2O)[C@@H]1O (stereo partly specified),inactive,inactive,,
COc1cc(C(CO)C(OC2OC(CO)C(O)C(O)C2O)c2ccc(O)c(OC)c2)ccc1O (stereo unspecified),inactive,inactive,,
CC(=O)OCC1OC(O[C@H]2CC[C@]34C[C@]35CC(O)[C@]3(C)[C@@H]([C@H](C)CC/C=C(\C)C(=O)O)C(O)C[C@@]3(C)C5CC[C@H]4C2(C)C)C(O)C(O)C1OC1OCC(O)C(O)C1O (stereo partly specified),inactive,inactive,,
C[C@]1(OC(=O)/C=C/c2ccccc2)C[C@@H](O)[C@]2(O)C=CO[C@@H](O[C@@H]3O[C@H](CO)[C@@H](O)[C@H](O)[C@H]3O)[C@@H]21,inactive,inactive,,
O=C(OCC1=CC(Cl)C(O)C(OC(=O)c2ccccc2)C1O)c1ccccc1 (stereo unspecified),inactive,inactive,,
Oc1ccc2c(-c3c(-c4ccccn4)nn4c3CCC4)ccnc2c1,inactive,inactive,,
OC[C@@]1(O)CO[C@@H](OC[C@H]2O[C@@H](OCc3ccccc3)[C@H](O)[C@@H](O)[C@@H]2O)[C@@H]1O,inactive,inactive,,
CC(=O)O[C@H]1[C@H](O[C@H]2CC[C@]34C[C@]35CC[C@]3(C)[C@@H]([C@@]6(C)CC[C@@H](C(C)(C)O)O6)[C@@H](O)C[C@@]3(C)[C@@H]5C[C@H](O[C@@H]3O[C@H](CO)[C@@H](O)[C@H](O)[C@H]3O)[C@H]4C2(C)C)OC[C@@H](OC(C)=O)[C@@H]1O,inactive,inactive,,
CCCN(CCN1CCN(c2ccccc2OC)CC1)C1CCc2ncsc2C1 (stereo unspecified),inactive,inactive,,
COc1ccc(/C=C/C(=O)O[C@@H]2[C@@H](O[C@@H]3O[C@H](CO)[C@@H](O)[C@H](O)[C@H]3O)[C@@H](O)[C@H](O[C@H]3C4C=CO[C@@H](O[C@@H]5O[C@H](CO)[C@@H](O)[C@H](O)[C@H]5O)C4[C@@]4(CO)O[C@@H]34)O[C@H]2C)cc1 (stereo partly specified),inactive,inactive,,
CC1(C)CC[C@]2(C(=O)O[C@@H]3O[C@H](CO[C@@H]4O[C@H](CO[C@@H]5O[C@H](CO)[C@H](O)[C@H](O)[C@H]5O)[C@@H](O)[C@H](O)[C@H]4O)[C@@H](O)[C@H](O[C@@H]4O[C@H](CO)[C@@H](O)[C@H](O)[C@H]4O)[C@H]3O)[C@H](O)C[C@]3(C)C(=CCC4[C@@]5(C)CC[C@H](O[C@@H]6OC[C@@H](O)[C@H](O)[C@H]6O)[C@@](C)(C(=O)O)C5CC[C@]43C)[C@@H]2C1 (stereo partly specified),,inactive,8.5% [at 19.1 µM],
C[C@@H]1O[C@@H](O[C@@H]2\C=C/C=C\C=C/C=C\C[C@H](C)OC(=O)/C=C\[C@H]3O[C@@H]3C[C@H](O)C[C@]3(O)C[C@@H](O)[C@@H](C(=O)O)[C@H](C2)O3)[C@H](O)[C@H](N)[C@@H]1O,inactive,inactive,,
CCCC(C(=O)O)c1c(C)nc2ccc(Cl)cc2c1-c1ccccc1 (stereo unspecified),31.6 µM (active),14.1 µM (active),,
CCC1(O)CC2c3cc(OC)c(OC)cc3CCN2CC1CC(C)C (stereo unspecified),inactive,inactive,,
C[C@@H]1O[C@@H](O[C@H]2[C@H](OC(=O)[C@]34CCC(C)(C)C[C@H]3C3=CCC5[C@@]6(C)CC[C@H](O[C@@H]7O[C@H](CO[C@@H]8OC[C@H](O)[C@H](O)[C@H]8O)[C@@H](O)[C@H](O)[C@H]7O)C(C)(C)C6CC[C@@]5(C)[C@]3(C)C[C@H]4O)OC[C@@H](O)[C@@H]2O)[C@H](O)[C@H](O[C@@H]2OC[C@](O)(CO)[C@H]2O)[C@H]1O[C@@H]1OC[C@H](O)[C@H](O[C@@H]2OC[C@@H](O)[C@H](O)[C@H]2O)[C@H]1O (stereo partly specified),,,-5.76% [at 19.1 µM],inactive [at 10.7 µM]
